# Assay results from paper PMC4336329 (PLoS ONE, 2015).
# About 14,000 (4.5%) of roughly 310,000 compounds showed an effect of 50% or more. The effect is printed as a negative number. Only a selection was taken, and strong results are over-represented in it overall.
# Target: human ether-à-go-go-related gene (hERG) potassium channel (human, UniProt Q12809)
# Assay: primary screen, population patch clamp on CHO cells stably expressing hERG; higher = less effect of the substance
# 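Note: peak tail current of the secondary pulse compared with the same well before compound.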
# Sequence of human ether-à-go-go-related gene (hERG) potassium channel (Q12809 whole entry, looked up): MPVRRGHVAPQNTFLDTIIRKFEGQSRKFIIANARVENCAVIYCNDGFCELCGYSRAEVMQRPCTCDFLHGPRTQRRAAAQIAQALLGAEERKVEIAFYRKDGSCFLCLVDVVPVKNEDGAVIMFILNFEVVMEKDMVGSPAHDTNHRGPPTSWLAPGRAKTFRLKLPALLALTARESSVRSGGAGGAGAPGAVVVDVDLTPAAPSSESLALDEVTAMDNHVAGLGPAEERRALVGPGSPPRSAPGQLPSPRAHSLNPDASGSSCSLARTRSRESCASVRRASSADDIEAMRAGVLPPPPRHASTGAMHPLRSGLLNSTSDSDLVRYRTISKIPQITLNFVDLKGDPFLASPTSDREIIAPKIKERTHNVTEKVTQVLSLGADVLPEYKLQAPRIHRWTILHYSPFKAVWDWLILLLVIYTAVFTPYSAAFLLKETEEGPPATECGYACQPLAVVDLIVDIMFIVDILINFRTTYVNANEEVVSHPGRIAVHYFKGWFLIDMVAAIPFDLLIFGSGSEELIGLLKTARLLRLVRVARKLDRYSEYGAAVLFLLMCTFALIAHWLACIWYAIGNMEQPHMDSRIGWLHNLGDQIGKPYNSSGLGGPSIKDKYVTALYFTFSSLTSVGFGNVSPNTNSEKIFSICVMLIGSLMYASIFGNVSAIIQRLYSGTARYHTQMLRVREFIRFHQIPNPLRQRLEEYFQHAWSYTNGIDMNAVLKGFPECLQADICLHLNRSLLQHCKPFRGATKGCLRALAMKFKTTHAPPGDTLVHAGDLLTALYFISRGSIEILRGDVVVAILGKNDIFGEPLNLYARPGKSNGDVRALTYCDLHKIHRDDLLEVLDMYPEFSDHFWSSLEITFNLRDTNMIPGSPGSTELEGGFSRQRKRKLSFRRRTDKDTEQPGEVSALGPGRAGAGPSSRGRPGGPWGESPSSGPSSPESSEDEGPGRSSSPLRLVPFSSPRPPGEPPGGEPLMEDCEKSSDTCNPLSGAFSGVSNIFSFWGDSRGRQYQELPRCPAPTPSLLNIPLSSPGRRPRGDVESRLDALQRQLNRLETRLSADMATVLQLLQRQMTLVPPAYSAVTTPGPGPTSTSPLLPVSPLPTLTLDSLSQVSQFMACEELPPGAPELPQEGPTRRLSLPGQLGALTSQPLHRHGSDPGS
row,Compound,"hERG current change (%, negative = inhibition) at 10uM [%]"
1,COc1cc(CNc2cccc(C(=O)O)c2)cc(Br)c1OCC(=O)NC(C)(C)C,2.52
2,O=C(/C=C/c1cccs1)NCc1ccccc1,-2.08
3,O=C(NCC1CC1)c1onc(CSc2ccc(F)c(F)c2)c1C(=O)NCC1CC1,-56.1
4,COc1ccc(NC(=O)CN2CCc3ccccc3C2)c(OC)c1,-6.9
5,CC1CCCN(C(=O)c2nn(C)c3c2CSc2ccccc2-3)C1 (centres unmarked),-11.7
6,O=C(O)CC1S/C(=N/N=C/C=C/c2ccccc2)NC1=O (centres unmarked),0.632
7,CCOc1ccc(CCNC(=O)c2nnc(Cc3ccc(F)cc3)o2)cc1OCC,-1.78
8,COc1ccccc1C(=O)O/N=C(/c1ccncc1)c1ccc([N+](=O)[O-])cc1,-67.9
9,CCOC(=O)c1cnc2c(OC)cccc2c1N1CC(C)CC(C)C1 (centres unmarked),-17.1
10,O=C(O)CN(Cc1ccccc1)S(=O)(=O)c1ccc(F)cc1,2.09
11,Cc1cccc(NS(=O)(=O)c2ccc(C(=O)NCC(c3ccco3)N3CCCCC3)cc2)c1C (centres unmarked),-55.6
12,Cc1nn(CC#N)c(=O)n1-c1ccccc1,8.38
13,COc1ccc(C(CNC(=O)Nc2ccc(Cl)cc2)N2CCN(C)CC2)cc1 (centres unmarked),-24.5
14,COc1ccc(CN2CCN(Cc3cn(C)nc3-c3ccccc3)CC2CCO)c(C)c1C (centres unmarked),-72.4
15,O=C(N/N=C/c1ccc2c(c1)OCO2)/C(=C/c1ccc2c(c1)OCO2)NC(=O)c1ccccc1,-20.7
16,C/C(NC(=O)c1cccs1)=C1\C(=O)C[C@@H]2[C@H]1C2(C)C,-19.6
17,COc1ccc(N(CC(=O)NCc2cccnc2)S(=O)(=O)c2ccc(C)c([N+](=O)[O-])c2)cc1,-36.6
18,CCN(CC)S(=O)(=O)c1ccc2c(c1)nc(SCc1nc3ccsc3c(=O)[nH]1)n2CC,-30.8
19,Cc1ccc(NC(=O)Nc2cnccn2)cc1,5.11
20,Cc1ccc(NC(=O)c2sc3nc(C)nc(N4CCN(c5ccccn5)CC4)c3c2C)c(C)c1,-40.1
21,O=C(NCC(c1ccco1)N1CCc2ccccc2C1)C(=O)Nc1ccccc1F (centres unmarked),8.09

row,Compound,"hERG current change (%, negative = inhibition) at 10uM [%]"
1,O=C1CC(c2ccccc2)CC(O)=C1C=NCCN1CCN(C(=O)Cc2ccccc2)CC1 (centres unmarked),-53
2,COc1ccc(OC)c(CNC(=O)C(C)n2nc(C)c3c(C)n(-c4ccccc4)nc3c2=O)c1 (centres unmarked),-7.41
3,CC1(CC(=O)N/N=C/c2ccc(OCc3ccc(Cl)cc3Cl)cc2)OCCCO1,5.38
4,COc1ccc(C(=O)C2CCCN(Cc3sc(N4CCCC4)nc3Cl)C2)c(OC)c1 (centres unmarked),-49.7
5,CCn1c(NN=O)nc2ccccc21,15.6
6,Cc1ccc(-c2nc(CS(=O)CC(=O)N3CCN(c4ncccn4)CC3)c(C)o2)cc1 (centres unmarked),-54.1
7,COc1ccc(CC(C)N2CCN(Cc3ccccc3)CC2)c(OC)c1 (centres unmarked),-75.3
8,CC(CCc1ccccc1)NC(=O)C1CCCN(c2nnc(-n3cccc3)s2)C1 (centres unmarked),-11.2
9,CC(C)(C)c1ccc(C(=O)N2CCN(CCNC(=O)C(=O)Nc3ccc(F)cc3)CC2)cc1,-52.5
10,O=C(O)COc1ccc(S(=O)(=O)NCCc2ccccc2)cc1,6.4
11,Cc1c(NC(=O)/C=C/c2cn(-c3ccccc3)nc2-c2ccc(F)cc2)c(=O)n(-c2ccccc2)n1C,7.47
12,O=C(Cc1cccs1)NCCN1CCOCC1,3.99
13,COC(=O)[C@]1(C)N[C@H](c2ccc(SC3CCCCC3)c(OC)c2)[C@@H]2C(=O)N(C)C(=O)[C@@H]21.O=C(O)C(F)(F)F,-16.6
14,O=C(c1cccc(-c2ccc(O)cc2)c1)N1CCN(c2ccc(F)cc2)CC1,23.3
15,CNC(=O)c1c(I)c(C(=O)NCC(=O)Nc2c(I)c(C(=O)O)c(I)c(C(=O)NCCO)c2I)c(I)c(N(C)C(C)=O)c1I,6.45
16,CCC(=O)Nc1nc2ccccc2n1CCN1CCOCC1,16.2
17,Cn1cnnc1SC(C(=O)Nc1cc(Cl)cc(Cl)c1)c1ccccc1 (centres unmarked),20.9
18,COC(=O)COc1cccc2c(=O)n(CC(=O)NCc3ccc(F)cc3)ccc12,1.82
19,COc1ccc(OC)c(CNC(=O)Cn2nc(C)c3c(C)n(-c4ccc(C)cc4)nc3c2=O)c1,3.27
20,CCn1cc(CNCc2cn[nH]c2-c2cc3ccccc3o2)cn1,-14.1
